# The supplement of paper PMC10498489
# About 330 (14%) of roughly 2,300 compounds showed activity. A selection follows. Values without a mark were called inactive.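 How the source made its calls: active = median modified Z-score above 1.96; inactive = 1.96 or below.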
# Tested on: HepG2 Srxn1-GFP reporter cells (+30 nM CDDO-Me)
# Assay: Srxn1-GFP intensity median modified Z-score relative to plate median; higher = stronger NRF2 / oxidative stress reporter activation, active = hit call of the paper
# Settings: 10 µM; exposure time: 24h
# Outline: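 Compound at 10 μM was applied with an NRF2 activator at 30 nM to HepG2 Srxn1-GFP BAC reporter cells for 24 h, in DMSO at no more than 0.1%, using three replicate 96-well plates seeded at 20,000 cells per well. Fixed, Hoechst-stained cells were imaged confocally and cytoplasmic GFP was scored for each cell, with images under 100 cells left out. The figure reported is the replicate median of the per-plate modified Z-score of GFP intensity. Scaling relied on 1.4826 × median absolute deviation.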
row,Compound,Srxn1-GFP intensity median modified Z-score
1,O=C1CC(c2ccc(O)cc2)Oc2ccccc21 (stereo not given) [euspeclibcmpd2144],-0.183
2,Cc1c(C)c2c(c(C)c1O)CCC(C)(C(=O)O)O2 (stereo not drawn) [euspeclibcmpd1989],-0.727
3,COC(=O)/C=C/C(=O)OC [euspeclibcmpd923],6.34 (active)
4,COc1ccc(-c2oc3ccccc3c(=O)c2OC)cc1 [euspeclibcmpd1341],0.287
5,O=C1c2cccc(O)c2C(=O)c2c(O)cccc21 [euspeclibcmpd3],19.4 (active)
6,CCOc1ccc(C(=O)c2ccc(O)c(O)c2O)cc1 [euspeclibcmpd1369],0.486
7,CC(CCC(=O)O)[C@H]1CCC2C3C(=O)C[C@@H]4CC(=O)CC[C@]4(C)C3CC(=O)[C@@]21C (stereo not given in full) [euspeclibcmpd357],0.217
8,CC(=O)OCC(=O)[C@@]12N=C(C)O[C@@H]1CC1C3CC=C4CC(=O)C=C[C@]4(C)C3[C@@H](O)C[C@@]12C (stereo not given in full) [euspeclibcmpd781],-0.377
9,COc1ccc2c(c1)O[C@H]1c3ccc(OC)cc3OC[C@@H]21 [euspeclibcmpd1733],-0.45
10,COc1cc(O)c(C(=O)C=Cc2ccc(O)c(OC)c2)c(OC)c1 [euspeclibcmpd2193],-0.497
11,CCCCc1oc2ccccc2c1C(=O)c1cc(I)c(OCCN(CC)CC)c(I)c1 [euspeclibcmpd976],-0.752
12,C1CCN2C[C@@H]3C[C@H](CN4CCCC[C@@H]34)[C@H]2C1 [euspeclibcmpd2370],-0.181
13,CO[C@@]1(NC(O)=c2sc(=C(C(N)=O)C(=O)O)s2)C(=O)N2C(C(=O)O)=C(CSc3nnnn3C)CSC21 (stereo not given in full) [euspeclibcmpd474],-0.0789
14,Cc1nc(=N)c(C[n+]2csc(CCO)c2C)c[nH]1 [euspeclibcmpd454],-0.15
15,c1ccc(C2CN3CCSC3=N2)cc1 (stereo not given) [euspeclibcmpd2122],1.03
16,COc1cc(-c2coc3cc(OC)c(OC)c(OC)c3c2=O)cc(OC)c1OC [euspeclibcmpd1402],-0.364
17,COc1ccc(-c2cc(=O)c3cc(OC)ccc3o2)cc1 [euspeclibcmpd2272],-0.0301
18,CN1C(C(=O)N=c2cccc[nH]2)C(=O)c2sc(Cl)cc2S1(=O)=O (stereo not drawn) [euspeclibcmpd458],-0.432
19,Cc1ccc2c(Br)cc(Br)c(OC(=O)c3ccccc3)c2n1 [euspeclibcmpd2181],2.44 (active)
20,CON=C(C(=O)NC1C(=O)N2C(C(=O)OC(C)OC(C)=O)=C(COC(N)=O)CSC12)c1ccco1 (stereo not drawn) [euspeclibcmpd658],0.198
21,Nc1ccc2cc3ccc(N)cc3nc2c1 [euspeclibcmpd1172],35.6 (active)
22,C[C@]12C=CC(=O)CC1=CCC1C2[C@@H](O)C[C@@]2(C)C1CC[C@]2(O)C(=O)CO (stereo not given in full) [euspeclibcmpd241],-0.692
23,O=C(NC(Cc1cc(=O)[nH]c2ccccc12)C(=O)O)c1ccc(Cl)cc1 (stereo not given) [euspeclibcmpd1178],0.0863
24,C[C@@H]1CN(c2c(F)c(F)c3c(=O)c(C(=O)O)cn(C4CC4)c3c2F)C[C@H](C)N1 [euspeclibcmpd981],-0.465
25,CC(C)(C)OC(=O)N1[C@H](CNCC(=O)NCC2CC2)COC1(C)C,0.298
26,COc1ccc(-c2ccc3cc(C(=O)O)ccc3c2)cc1C12CC3CC(CC(C3)C1)C2 [euspeclibcmpd491],3.08 (active)
27,COc1c2c(cc3occ(-c4ccc5c(c4)OCO5)c(=O)c13)OC(C)(C)C=C2 [euspeclibcmpd1957],7.5 (active)
28,OC[C@H](O)[C@@H](O)CO [euspeclibcmpd2221],-0.0632

row,Compound,Srxn1-GFP intensity median modified Z-score
1,CC(=O)O[C@H]1C[C@@H](OC(C)=O)C(C)(C)C2C[C@@H](OC(C)=O)[C@@]3(C)C4=CC(=O)O[C@@H](c5ccoc5)[C@]4(C)CCC3[C@]21C (stereo not given in full) [euspeclibcmpd1532],0.0053
2,COc1ccc2oc(-c3ccccc3)c(OC)c(=O)c2c1 [euspeclibcmpd1782],1.28
3,CN(C)CC/C=C1/c2ccccc2COc2ccccc21 [euspeclibcmpd104],1.4
4,CCC(C)CCCCC(=O)NC(CCN)C(=O)NC(C(=O)NC(CCN)C(=O)NC1CCNC(=O)C(C(C)O)NC(=O)C(CCN)NC(=O)C(CCN)NC(=O)C(CC(C)C)NC(=O)C(Cc2ccccc2)NC(=O)C(CCN)NC1=O)C(C)O (stereo not given) [euspeclibcmpd239],0.328
5,CCCOc1ccc2[nH]c(=NC(=O)OC)[nH]c2c1 [euspeclibcmpd575],5.09 (active)
6,NC(Cc1cc(I)c(Oc2ccc(O)c(I)c2)c(I)c1)C(=O)O (stereo not given) [euspeclibcmpd346],-0.0135
7,C=C(C)[C@@H]1CC[C@]2(C)CC[C@]3(C)[C@@H](CCC4[C@@]5(C)CC[C@H](OC(C)=O)C(C)(C)C5CC[C@]43C)C12 (stereo not given in full) [euspeclibcmpd1452],-0.35
8,CC(C)CCCC(C)C1CCC2C3CC[C@H]4C[C@H](O)CC[C@]4(C)C3CC[C@]12C (stereo not given in full) [euspeclibcmpd2260],-0.325
9,NC(=O)N1c2ccccc2CC(=O)c2ccccc21 [euspeclibcmpd673],-0.538
10,COC1C(O)C(O)C(O)[C@@H](O)C1O (stereo not given in full) [euspeclibcmpd1333],-0.525
11,CC(=O)OC1CC2C(C)(C)C(O)CCC2(C)C2CCC3(C)C(=CC(=O)OC3c3ccoc3)C12C (stereo not given) [euspeclibcmpd1952],0.595
12,O=C1CC(c2ccccc2)Oc2ccccc21 (stereo not given) [euspeclibcmpd1376],3.07 (active)
13,CC(=O)OCC[C@H](C)CCC=C(C)C [euspeclibcmpd1610],1.13
14,CC1C/C=C/C=C/C=C/C=C/C(O[C@@H]2O[C@H](C)[C@@H](O)[C@H](N)[C@@H]2O)CC2OC(O)(CC(O)CC3OC3/C=C/C(=O)O1)CC(O)C2C(=O)O (stereo not given in full) [euspeclibcmpd858],-0.525
15,Cc1cc(O)c(C=O)c2c1C(=O)Oc1c(C)c(O)c3c(O)oc(O)c3c1O2 [euspeclibcmpd2409],0.591
16,N=c1[nH]c(=N)c2nc(CNc3ccc(C(=O)NC(CCC(=O)O)C(=O)O)cc3)cnc2[nH]1 (stereo not given) [euspeclibcmpd911],10 (active)
17,CCn1cc(C(=O)O)c(=O)c2cc(F)c(N3CCN(C(=O)CCSC)CC3)cc21,0.401
18,CC1(C(=O)O)CCC2(C)CCC3(C)C(=C2C1)CC(=O)C1C2(C)CCC(O)C(C)(C)C2CCC13C (stereo not given) [euspeclibcmpd1963],-0.0731
19,CCN1CCN(C(=O)NC(C(=O)NC2C(=O)N3C(C(=O)O)=C(CSc4nnnn4C)CSC23)c2ccc(O)cc2)C(=O)C1=O (stereo not given) [euspeclibcmpd431],-0.443
20,COc1cc(C)c2c(=O)c(-c3ccccc3)coc2c1 [euspeclibcmpd1711],0.917
21,NC(=O)COC(=O)c1ccccc1Nc1cccc(C(F)(F)F)c1,1.26
22,CC(C)(Sc1cc(C(C)(C)C)c(O)c(C(C)(C)C)c1)Sc1cc(C(C)(C)C)c(O)c(C(C)(C)C)c1 [euspeclibcmpd377],-0.0593
23,CC[C@H]1OC(=O)C(C)[C@@H](O[C@H]2C[C@@](C)(OC)[C@@H](O)[C@H](C)O2)[C@H](C)[C@@H](O[C@@H]2O[C@H](C)C[C@H](N(C)C)[C@H]2O)[C@](C)(O)CC(C)C(=NOCOCCOC)C(C)[C@@H](O)[C@]1(C)O (stereo not given in full) [euspeclibcmpd567],-0.00752
24,Cc1ccc(-c2nc(CSc3nc(C)c(C)n3CC3CCCO3)co2)c(C)c1 (stereo not given),1.14
25,CCC(C)n1ncn(-c2ccc(N3CCN(c4ccc(OC[C@H]5CO[C@](Cn6cncn6)(c6ccc(Cl)cc6Cl)O5)cc4)CC3)cc2)c1=O (stereo not given in full) [euspeclibcmpd951],2.71 (active)
26,CC1(C)C(C(=O)O)N2C(=O)C[C@H]2S1(=O)=O (stereo not given in full) [euspeclibcmpd473],-0.4
27,OC[C@H](O)C(O)[C@@H](O)CO [euspeclibcmpd2128],-0.222
